Several values for one entry are separate records, joined by “and”; a condition that tells them apart may be missing. Equal entries are not always repeated. Records with an inconclusive call do not appear. Activity calls are given as the source filed them. Rule for the calls, unless noted: active = hit-call score of the fitted dose curve at least 0.9, where 1 is the maximum; inactive = score below 0.9.
Experiments:
[1] = CCTE_Shafer_MEA_acute_spike_number: CCTE's Neural Acute Assay for Total Number of Spikes, Shafer Lab (AID 2284008);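 for AC50: curve fitted for decrease in spike count so AC50 reflects inhibitors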
Outline: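 Total spike count from 40 min recordings before and during compound exposure (0.03-40 uM), given as per-well percent change. Cortical cultures from rat, DIV 13 or 15, 37 C; adaptive detection threshold 8x rms noise.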

[2] = CCTE_Shafer_MEA_acute_firing_rate_mean: CCTE's Neural Acute Assay for Mean Firing Rate, Shafer Lab (AID 2284009);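 note: analyzed for loss of signal so actives lower firing rate relative to DMSO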
Outline: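 Rat cortical neuron cultures matured to DIV 13 or 15, equilibrated 20 min at 37 C, then recorded 40 min for baseline. Compound (0.03-40 uM) added and a further 40 min recorded; percent change in mean firing rate calculated per well.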

[3] = CCTE_Harrill_HTTr_Viability_MCF7: CCTE's 6-hour Cell Viability Assessment for the High-Throughput Transcriptomics (HTTr) Platform, in MCF-7 cells cultured in DMEM + 10% fetal bovine serum, Harrill Lab (AID 2284010)
Outline: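 Propidium iodide exclusion, imaged by high-content analysis, gauged viability after a six-hour exposure across eight concentrations. Cells were MCF-7 grown in DMEM with 10% fetal bovine serum; fits run in both directions against DMSO.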

[4] = CCTE_Harrill_HTTr_Apoptosis_MCF7: CCTE's 6-hour Apoptosis Assessment for the High-Throughput Transcriptomics (HTTr) Platform, in MCF-7 cells cultured in DMEM + 10% fetal bovine serum, Harrill Lab (AID 2284011)
Outline: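 High-content imaging of CellEvent Caspase 3/7 Green signal follows a six-hour exposure, with eight concentrations per chemical. MCF-7 cells grown in DMEM plus 10% fetal bovine serum; activity fitted in both directions against DMSO.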

[5] = CCTE_Harrill_HTTr_CellCount_MCF7: CCTE's Cell Proliferation Assessment for the High-Throughput Transcriptomics (HTTr) Platform, Harrill Lab (AID 2284012; active = hit-call score of the fitted dose curve at least 0.9, where 1 is the maximum;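 note: cells exposed to compound for six hours; intended direction is loss of nuclei count meaning fewer cells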)
Outline: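 Cell count from high-content imaging of Hoechst-labeled nuclei serves as viability/growth readout. Chemicals were applied to MCF-7 cells in eight concentrations for six hours, with fitting in both directions relative to DMSO.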

[6] = CCTE_Shafer_MEA_acute_burst_number: CCTE's Neural Acute Assay for Single-Electrode Bursts, Shafer Lab (AID 2284013)
Outline: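 Percent change in single-electrode burst number per well, from 40-min recordings taken before and after adding compound (0.03-40 uM) to primary rat cortical neurons on MEA plates at DIV 13 or 15, 37 C.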

[7] = CCTE_Shafer_MEA_acute_burst_duration_mean: CCTE's Neural Acute Assay for Mean Burst Duration, Shafer Lab (AID 2284014);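 note: hits are decreases in mean burst duration relative to DMSO controls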
Outline: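 Rat cortical cultures, DIV 13/15; 40 min baseline, then 40 min with compound (0.03-40 uM), 37 C. Spikes: 300-5000 Hz band-pass, 8x rms threshold. Read-out: % change in mean single-electrode burst duration, DMSO-referenced, loss direction.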

[8] = CCTE_Shafer_MEA_acute_interburst_interval_mean: CCTE's Neural Acute Assay for Mean Interburst Interval, Shafer Lab (AID 2284016);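 note: percent change of mean interburst interval versus each well's own pre-dose baseline; curves fitted for decrease in interburst interval relative to DMSO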
Outline: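 MEA recording of spontaneous network bursting in primary rat cortical cultures; mean interburst interval was compared before and after a 40-min compound exposure (0.03-40 uM) and expressed as percent change, relative to DMSO.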

[9] = CCTE_Shafer_MEA_acute_burst_percentage_mean: CCTE's Neural Acute Assay for Percentage of Spikes in a Burst, Shafer Lab (AID 2284017);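 for AC50: curve fitted for loss of signal so potency reflects decreased burst percentage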
Outline: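 Compounds were tested at 0.03-40 uM on primary rat cortical neuron networks grown over microelectrodes, with at least three wells per compound. Spontaneous firing was recorded for 40 min before and 40 min after dosing, and the change in burst percentage was computed per well.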

[10] = CCTE_Shafer_MEA_acute_burst_percentage_std: CCTE's Neural Acute Assay for Standard Deviation of Burst Percentage, Shafer Lab (AID 2284018);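 note: fitted in the negative direction so actives lower burst percentage SD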
Outline: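 Rat primary cortical neurons on 48-well MEAs, DIV 13 or 15, 37 C. 40-min baseline then 40-min recording with compound (0.03-40 uM); well-level SD of per-electrode burst spike percentage, expressed as percent change from baseline.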

[11] = CCTE_Shafer_MEA_acute_per_network_burst_spike_number_mean: CCTE's Neural Acute Assay for Average Number of Spikes in a Network Burst, Shafer Lab (AID 2284019);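 for AC50: curve fitted for loss of signal so actives reduce spikes per network burst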
Outline: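 Rat cortical cultures, DIV 13/15; spike threshold 8x rms noise, 300-5000 Hz band-pass, 12.5 kHz sampling; wells need >/= 10 active electrodes. Compound 0.03-40 uM, 40 min, 37 C; % change vs own baseline, DMSO negative control.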

[12] = CCTE_Shafer_MEA_acute_per_network_burst_spike_number_std: CCTE's Neural Acute Assay for Standard Deviation of Number of Spikes in a Network Burst, Shafer Lab (AID 2284020);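 note: fitted for decrease in spike-number SD versus DMSO so actives lower it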
Outline: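 Rat cortical cultures, DIV 13/15, 37 C; 20-min stabilisation, 40-min baseline, compound 0.03-40 uM, 40-min re-record. Spikes detected at 8x rms noise (300-5000 Hz band-pass). Readout: % change from baseline in per-burst spike-number SD.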

[13] = molecular target: Estrogen receptor (Homo sapiens) (UniProt P03372); assay: CCTE_Deisenroth_AIME_96WELL_LUC_Active: CCTE's 96-well Estrogen Receptor Transactivation Assay with AIME metabolic competence (ERTA luciferase; metabolism positive), Deisenroth Lab (AID 2284023; active = hit-call score of the fitted dose curve at least 0.9, where 1 is the maximum)
Outline: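 Metabolism-positive mode: induced rat hepatic S9 in alginate microspheres conditions test solutions (0.002 - 200 uM, 10 points) for 2 hours. VM7Luc4E2 ER luciferase reporter cells then exposed 24 h; positive-direction fit against 17beta-estradiol, n=4 typical.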

[14] = CCTE_Shafer_MEA_acute_cross_correlation_area: CCTE's Neural Acute Assay for Area of Cross Correlation, Shafer Lab (AID 2284024);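 note: area under pooled inter-electrode spike cross-correlation near zero lag as percent change from own baseline; curves fitted for loss of cross-correlation area so actives lower synchrony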
Outline: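 Percent change in well-wide cross-correlation area (window around zero lag) between 40 min baseline and 40 min post-compound recordings, 37 C; rat cortical cultures on MEA at DIV 13 or 15, dosed 0.03-40 uM, wells needing >/= 10 active electrodes.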

[15] = molecular target: Estrogen receptor (Homo sapiens) (UniProt P03372); assay: CCTE_Deisenroth_AIME_96WELL_LUC_Inactive: CCTE's 96-well Estrogen Receptor Transactivation Assay without AIME metabolic competence (ERTA luciferase; metabolism negative), Deisenroth Lab (AID 2284025; active = hit-call score of the fitted dose curve at least 0.9, where 1 is the maximum)
Outline: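 Metabolism-negative arm: chemicals (0.002–200 uM, 10 points) incubated 2 h with alginate-water microspheres, then medium moved onto VM7Luc4E2 cells for 24 h luciferase read-out. Positive direction vs 17beta-estradiol; n≥4 experiments.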

[16] = CCTE_Shafer_MEA_acute_cross_correlation_HWHM: CCTE's Neural Acute Assay for Cross Correlation at Half Width at Half Maximum, Shafer Lab (AID 2284026);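 note: percent change per well from pre-dose baseline in spike cross-correlogram half width; hits are a decrease in cross-correlogram half width relative to DMSO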
Outline: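 Per-well percent change in cross-correlogram half width at half maximum, derived from 40-min recordings before and after compound (0.03-40 uM) at 37 C. Cultures were rat cortical neurons, DIV 13 or 15, with adaptive spike detection at 8x rms.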

[17] = CCTE_Simmons_MITO_max_resp_rate: CCTE's HepG2 Seahorse XF Respirometric Screening Assay at Maximal Respiratory State [uncoupled], Simmons Lab (AID 2284002); settings: actives raise or lower the signal
Outline: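 Maximal (FCCP-uncoupled) respiration rate in HepG2, from Seahorse kinetic OCR over 72 min at 6 min cycles. Compounds at 125 nM–100 uM final, 7 points, three biological replicates; both directions fit relative to DMSO.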

[18] = CCTE_Simmons_MITO_inhib_resp_rate: CCTE's HepG2 Seahorse XF Respirometric Screening Assay at Inhibited Respiratory State [full ETC block], Simmons Lab (AID 2284006); settings: actives raise or lower the signal
Outline: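 This endpoint is the respiration rate remaining after rotenone/antimycin A block, in HepG2 cells on a Seahorse XF96. Chemicals spanned 125 nM–100 uM final, in three biological replicates. OCR was read every 6 minutes for 72 minutes and compared with DMSO vehicle.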

[19] = CCTE_Simmons_MITO_basal_resp_rate: CCTE's HepG2 Seahorse XF Respirometric Screening Assay at Basal Respiratory State, Simmons Lab (AID 2284001); settings: actives raise or lower the signal
Outline: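 Basal-phase OCR of HepG2 cells on a Seahorse XF96, analysed by bidirectional fit relative to DMSO vehicle; chemicals at 7 concentrations, 125 nM–100 uM final; three biological replicates; fenpyroximate and 2,4-dinitrophenol positive controls.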

[20] = CCTE_Simmons_MITO_viability: CellTiter-Glo Viability Assessment for CCTE's HepG2 Seahorse XF Respirometric Screening Assay [post-hoc], Simmons Lab (AID 2284007; active = hit-call score of the fitted dose curve at least 0.9, where 1 is the maximum;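 for AC50: cells exposed to chemical for 90 min before the ATP read; actives lower ATP signal relative to DMSO baseline meaning reduced viability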)
Outline: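 Luciferase-coupled ATP read-out after the Seahorse run: HepG2 cells treated 90 minutes with test chemical, 7-point series of 125 nM–100 uM final, in triplicate biological runs. Vehicle DMSO; dichlone as positive control over 8 concentrations.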

Measured: AC50

Chain of Estrogen receptor (Homo sapiens) (P03372 whole entry, looked up): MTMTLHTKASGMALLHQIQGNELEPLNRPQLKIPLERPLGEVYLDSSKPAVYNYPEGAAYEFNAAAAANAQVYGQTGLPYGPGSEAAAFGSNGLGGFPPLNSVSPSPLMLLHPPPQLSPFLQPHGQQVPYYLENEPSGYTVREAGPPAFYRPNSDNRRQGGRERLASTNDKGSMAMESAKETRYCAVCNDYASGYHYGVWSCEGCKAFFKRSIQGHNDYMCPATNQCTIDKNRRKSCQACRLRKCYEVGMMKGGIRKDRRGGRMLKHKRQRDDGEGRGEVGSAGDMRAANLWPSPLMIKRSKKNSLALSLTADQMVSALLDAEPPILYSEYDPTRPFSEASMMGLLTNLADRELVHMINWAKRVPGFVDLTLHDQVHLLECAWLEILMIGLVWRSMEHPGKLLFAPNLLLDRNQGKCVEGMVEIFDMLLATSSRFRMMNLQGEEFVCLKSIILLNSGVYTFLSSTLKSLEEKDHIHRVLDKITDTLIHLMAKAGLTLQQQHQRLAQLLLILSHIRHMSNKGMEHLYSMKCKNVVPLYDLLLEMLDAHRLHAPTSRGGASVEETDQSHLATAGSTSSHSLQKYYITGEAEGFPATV

COc1ccc(C(c2ccc(OC)cc2)C(Cl)(Cl)Cl)cc1
active: [9] 19.9 µM | [13] 1.1 µM | [15] 3.77 µM
not listed: [17] | [18] | [19] | [20]
inactive: all other assays above

CC1=C(C(=O)Nc2ccccc2)SCCO1
inactive: [17] | [18] | [3] | [4] | [5]

CCCC1COC(Cn2cncn2)(c2ccc(Cl)cc2Cl)O1 (configuration not stated)
active: [19] 18.4 µM | [17] 33.7 µM | [20] 26.5 µM | [9] 14.6 µM | [11] 9.03 µM | [12] 12.6 µM | [16] 25.8 µM
not listed: [5] | [13] | [15]
inactive: all other assays above

CCCCNC(=O)OCC#CI
active: [19] 14.3 µM | [17] 91.7 µM | [1] 10.2 µM | [2] 10.2 µM | [8] 31.4 µM | [9] 20 µM | [12] 6.46 µM | [16] 31.7 µM
not listed: [13] | [15]
inactive: all other assays above

CC1COC(Cn2cncn2)(c2ccc(Oc3ccc(Cl)cc3)cc2Cl)O1 (configuration not stated)
active: [19] 6.1 µM | [17] 6.64 µM | [18] 6.05 µM | [1] 3.53 µM | [2] 3.53 µM | [6] 5.26 µM | [9] 4.77 µM | [10] 36.6 µM | [12] 3.5 µM | [16] 4.15 µM
inactive: [20] | [3] | [4] | [5] | [7] | [8] | [11] | [14]

CO/C=C(/C(=O)OC)c1ccccc1Oc1cc(Oc2ccccc2C#N)ncn1
active: [19] 9.66 µM and 9.17 µM | [17] 6.48 µM and 5.12 µM | [18] 17.9 µM and 8.88 µM | [8] 11.1 µM | [9] 10.2 µM
not listed: [13] | [15]
inactive: all other assays above

CCON=C(CC)C1=C(O)CC(c2c(C)cc(C)cc2C)CC1=O (configuration not stated)
inactive: [3] | [4]

CCCCNC(=O)n1c(NC(=O)OC)nc2ccccc21
inactive: [3] | [4] | [5]

CCNc1nc(Cl)nc(NC(C)C)n1
active: [9] 13.9 µM | [16] 11.8 µM
not listed: [17] | [18] | [19] | [20]
inactive: all other assays above

COC(=O)C=C(C)OP(=O)(OC)OC
inactive: [3] | [4] | [5]

CN(C)C(=S)SSC(=S)N(C)C
inactive: [3] | [4] | [5]

COc1cnc(OC)n2nc(NS(=O)(=O)c3c(OCC(F)F)cccc3C(F)(F)F)nc12
inactive: [3] | [4] | [5]

Cc1cc(Cl)ccc1OCC(=O)O
inactive: [3] | [4]

COP(N)(=O)SC (configuration not stated)
not listed: [5] | [13] | [15] | [17] | [18] | [19] | [20]
inactive: all other assays above

From PubChem BioAssay (EPA / NIEHS)
